# EBNA-1 inh: EBNA-1 DNA-binding inhibitors, primary screen, biochemical, fluorescence polarization; inhibition, % at 14.8 µM; 300,000 tested, 0.34% active; in the data active = inhibition above about 28%
# LYPLA2 inh: LYPLA2 inhibitors, primary screen, counter-screen for PME1 inhibitor project, biochemical, fluorescence polarization, FP-Rh probe ABPP. recombinant LYPLA2. inhibition, % at 5.9 µM. 320,000 tested, 0.38% active. AID 2177, 2009;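 active = inhibition above the screen-wide mean plus 3 SD, limit set per campaign, cut at about 26% in these data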;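 also: 0% = LYPLA2 with DMSO and 100% = wells lacking LYPLA2 enzyme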
# PREPL inhibitor: PREPL enzyme inhibitors, primary screen, biochemical, fluorescence polarization. Prolyl endopeptidase-like (Homo sapiens), Q4J6C6. recombinant PREPL, fluorescence polarization activity-based probe. inhibition, % at 5.96 µM. 320,000 tested, 0.68% active. AID 2751, 2010; in the data active = inhibition above about 43%;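 also: 0% = enzyme with DMSO and 100% = wells lacking enzyme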
# ZTA DNA inh: counter-screen for EBNA-1 inhibitors: inhibitors of Epstein-Barr virus ZTA. P03206. ZTA-DNA binding, fluorescence polarization. inhibition, % at 11 µM. 320,000 tested, 0.15% active; in the data active = inhibition above about 33%
# Target sequence (P03206 whole entry, looked up): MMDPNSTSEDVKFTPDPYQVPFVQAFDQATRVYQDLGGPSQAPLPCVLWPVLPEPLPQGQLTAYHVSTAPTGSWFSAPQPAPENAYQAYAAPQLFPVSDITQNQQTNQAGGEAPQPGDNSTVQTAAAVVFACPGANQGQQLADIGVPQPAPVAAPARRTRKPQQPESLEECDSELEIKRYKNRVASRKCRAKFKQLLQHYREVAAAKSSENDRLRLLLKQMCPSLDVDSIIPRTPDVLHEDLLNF
# LYPLA1 inh: LYPLA1 inhibitors, primary screen, counter-screen for PME1 inhibitor project, biochemical, fluorescence polarization, FP-Rh probe ABPP; Acyl-protein thioesterase 1 (Homo sapiens), O75608; recombinant LYPLA1; inhibition, % at 5.9 µM; 320,000 tested, 0.16% active; AID 2174, 2009;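 active = inhibition above the mean of all tested compounds plus 3 SD, set per campaign, cut at about 14% in these data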;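 also: inhibitors block serine hydrolase probe labeling of LYPLA1 so polarization falls; 0% = enzyme with DMSO and 100% = wells lacking LYPLA1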
# Target sequence (O75608 whole entry, looked up): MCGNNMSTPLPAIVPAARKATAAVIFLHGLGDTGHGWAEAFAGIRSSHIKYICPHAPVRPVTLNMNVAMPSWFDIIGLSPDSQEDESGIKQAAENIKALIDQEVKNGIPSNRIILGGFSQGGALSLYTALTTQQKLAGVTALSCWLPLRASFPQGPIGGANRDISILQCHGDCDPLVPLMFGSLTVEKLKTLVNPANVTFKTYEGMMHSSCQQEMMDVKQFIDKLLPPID
# EBNA-1 inh conf: EBNA-1 DNA-binding inhibitors, retest, confirmation, biochemical, fluorescence polarization, triplicate; shares compounds with EBNA-1 inh; Recombinant EBNA-1 DBD, Cy5-DNA fluorescence polarization; inhibition, % at 14.8 µM; 830 tested, 35% active; AID 2292, 2010;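 active = mean inhibition across replicates above a set limit taken from the earlier primary screen, cut at about 28% in these data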;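 also: plate controls were EBNA-1 protein with DMSO for no effect and wells lacking EBNA-1 for full effect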
# ZTA counter trip: EBV Zta DNA binding inhibitors, counter-screen for EBNA-1 inhibitor project, biochemical, fluorescence polarization, triplicate; AID 2328, 2010; 830 tested, under 10 active; shares compounds with EBNA-1 inh; inhibition, % at 11.1 µM; Zta-ZRE DNA binding, Cy5 fluorescence polarization;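 active = mean inhibition over triplicates above a set limit taken from the primary EBNA-1 screen, cut at about 37% in these data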;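 also: purified full length Zta protein with Cy5 labeled ZRE DNA probe; 0% = Zta with DMSO and 100% = wells lacking Zta protein; inhibitors lower polarization by freeing the labeled DNA probe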
# Starred values were filed as active, the others as inactive; x = not tested or not shown. Shown are actives, neighbours in structure and some others; about 1.3% of the full set was active somewhere.
SMILES,EBNA-1 inh,LYPLA2 inh,PREPL inhibitor,ZTA DNA inh,LYPLA1 inh,EBNA-1 inh conf,ZTA counter trip
C[C@@H]1NC(=O)[C@H](CCC(N)=O)NC(=O)c2cc([N+](=O)[O-])cc(I)c2NCCC[C@@H](C(N)=O)NC1=O,-10.7,-3.1,15.8,0.5,-1.2,x,x
Cc1csc(NC(=O)CSc2nc3sc(C)c(C)c3c(=O)[nH]2)n1,52.8*,-48.7,-12.3,3.7,-45.7,-2.2,-13.0
CN(C)C(=O)COC(=O)c1cccc(CN2C(=O)c3ccccc3C2=O)c1,3.2,-3.0,-3.2,-1.7,1.7,x,x
S=c1[nH]ccn1-c1c(Cl)cccc1Cl,7.3,-0.5,0.4,-0.9,-0.1,x,x
Nc1nnc(SCC(=O)OCC(=O)c2ccccc2Br)s1,0.9,0.0,6.4,5.3,-1.0,x,x
C/C(=N/NC(=O)c1ccncc1)c1ccc(NC(=O)c2ccc(Cl)cc2Cl)cc1,36.5*,-3.3,1.2,2.1,-3.5,30.8*,9.0
COC(=O)c1ccc(COc2ccccc2/C=N/NS(=O)(=O)c2ccc(C)cc2)cc1,67.0*,-21.3,-3.2,3.8,-18.5,29.2*,14.1
COc1ccc(C(=O)OCC(=O)c2c(N)n(C)c(=O)n(C)c2=O)cc1OC,-14.7,3.4,3.3,-2.4,1.3,x,x
COc1cc(NS(=O)(=O)c2ccc(NC(=S)NC(=O)/C=C/c3ccc(OC)c(OC)c3)cc2)ncn1,4.4,-2.4,-1.1,2.5,-2.2,x,x
COc1ccc(CN2CC(C(=O)N3CCOCC3)CC2=O)cc1 (stereo not drawn),46.9*,10.8,8.3,-3.2,0.1,-12.8,-26.5
Cn1cc(/C=C2/SC(=O)N(CC(=O)Nc3ccc4c(c3)OCO4)C2=O)c2ccccc21,56.4*,0.0,8.4,3.0,0.5,64.3*,13.8
CC(C)(C)C(=O)Nc1ccc(N2CCN(c3ccc(C(F)(F)F)cn3)CC2)nc1,-2.9,-1.3,2.5,7.1,0.2,x,x
NC(=O)c1ccc(NC(=O)COC(=O)/C=C/c2cccs2)cc1,-2.9,4.6,-3.3,-7.4,0.4,x,x
COc1cccc(-c2cc(=O)c3cc(NC(=O)c4ccc(N(C)C)cc4)ccc3[nH]2)c1,41.8*,-12.3,-1.7,-0.5,-7.0,15.9,-2.2
O=C(CN1C(=O)c2ccc([N+](=O)[O-])cc2C1=O)NCCC1=CCCCC1,-5.8,-0.9,0.1,-3.2,-0.4,x,x
Cc1cc(NC(=O)CSc2nc(-c3ccc(Cl)cc3)cs2)no1,39.5*,-0.6,-15.4,14.5,-1.2,7.0,-11.7
CC(C)NC(=O)C1CC(=O)N(c2ccc(F)c(Cl)c2)C1 (stereo not drawn),31.8*,-1.0,0.1,-17.8,-4.7,4.2,6.2
Cc1cccc(/C=N/NC(=O)c2cc3c(s2)-c2ccccc2CC3)c1,132.1*,-62.4,8.8,9.0,-28.0,-4.0,5.4
COc1ccc(NC(=O)Nc2ccc(OC)cc2)cc1,54.5*,2.0,22.8,4.3,5.0,32.3*,0.2
CCc1nn(-c2ccccc2)c(=S)c2ccccc12,35.0*,-0.8,-10.1,-3.7,-5.5,-2.3,9.2
O=C(O)CCc1[nH]c2ccccc2c1Sc1ccccc1,18.4,-4.3,-7.7,11.7,1.6,x,x
COC(=O)[C@H]1C[C@@H](c2ccccc2)[C@H](C)C1(C)C,5.7,-0.3,7.7,4.0,-0.2,x,x
COc1ccc(N=Cc2c(O)n(-c3ccc(OC)cc3)c(=O)c3ccccc23)cc1,65.2*,0.3,2.4,9.0,-3.6,55.7*,8.5
CCn1c(=O)c(C(=O)NCc2ccc(OC)c(OC)c2)c(O)c2ccccc21,30.4*,-8.3,-6.6,-1.1,-5.8,-2.2,0.6
C/C(=N\NC(=O)c1c(Br)cnn1C)c1ccc(NC(=O)c2ccc(F)cc2)cc1,49.8*,-2.9,7.0,-12.4,3.0,68.5*,0.7
O=C(CCNC(=O)N1CC(=O)Nc2ccccc21)Nc1ccc(F)c(Cl)c1,4.8,1.8,-41.0,-5.9,2.2,x,x

# Screening results: PubChem, The Scripps Research Institute Molecular Screening Center
